Source: PubChem (The Scripps Research Institute Molecular Screening Center)
MOR-DOR ag-1: agonists of OPRM1-OPRD1 heterodimerization, primary screen, cell-based, luminescence | Mu-type opioid receptor (Homo sapiens) + Delta-type opioid receptor (Homo sapiens), … | cells | activation, % at 9.3 µM | 0.3% of 340,000 active | AID 504326, 2011;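 note: 0% = vehicle-treated cells and 100% = reference agonist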
MOR-DOR inv ag: inverse agonists of MOR-DOR heterodimerization, primary screen, cell-based, luminescence | Mu-type opioid receptor (Homo sapiens) + Delta-type opioid receptor (Homo sapiens), … | cell-based MOR-DOR heterodimer luminescence, inverse agonism | inhibition, % at 9.3 µM | 0.21% of 340,000 active; in the data active = inhibition above about 22%, passing the limit was not always enough;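 note: 0% = cells with DMSO and 100% = wells without cells with DMSO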
HTR5A ag: HTR5A agonists in luminescence cell assay, primary screen, counter-screen for OPRM1-OPRD1 heterodimer agonist project, full-deck HTS | 5-hydroxytryptamine receptor 5A (Homo sapiens), P47898 | cell-based | activation, % at 9.3 µM | 0.61% of 340,000 active | AID 504692, 2011; in the data active = activation mostly above about 9.5%, no sharp cut-off; inactive = mostly below about 7.6%;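 note: 0% = cells with vehicle only and 100% = reference agonist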
Target sequence (P47898 whole entry, looked up): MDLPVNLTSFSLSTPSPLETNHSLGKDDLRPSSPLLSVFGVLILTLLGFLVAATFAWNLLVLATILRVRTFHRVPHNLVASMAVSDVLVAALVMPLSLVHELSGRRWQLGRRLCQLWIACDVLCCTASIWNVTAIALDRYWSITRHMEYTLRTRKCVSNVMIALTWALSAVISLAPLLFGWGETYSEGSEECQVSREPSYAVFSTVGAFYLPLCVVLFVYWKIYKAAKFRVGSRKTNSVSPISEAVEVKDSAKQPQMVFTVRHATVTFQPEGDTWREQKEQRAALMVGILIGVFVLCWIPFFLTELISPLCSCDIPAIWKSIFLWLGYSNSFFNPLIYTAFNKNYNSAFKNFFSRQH
HTR5A inv ctr: HTR5A inverse agonists in luminescence cell assay, primary screen, counter-screen for OPRM1-OPRD1 heterodimer inverse agonist project, full-deck HTS | 5-hydroxytryptamine receptor 5A (Homo sapiens), P47898 | 0.083% of 340,000 active | AID 504634, 2011 | HTR5A cell line, inverse agonism | inhibition, % at 9.3 µM; in the data active = inhibition mostly above about 23%, no sharp cut-off; inactive = mostly below about 18%;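 note: 0% = cells with DMSO and 100% = no-cell wells with DMSO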
MOR-DOR ag-2: OPRM1-OPRD1 heterodimerization promoters, counter-screen for HTR5A agonist project, cell-based, luminescence. activation, % at 9.3 µM. shares compounds with HTR5A ag. 13% of 800 active. U2OS counter-screen cells, complementation luminescence, 3 h. AID 504913, 2011
HTR5A ag confirm: HTR5A agonists, retest of hits, confirmation, cell-based, luminescence. shares compounds with HTR5A ag. HTR5A agonist cell assay. activation, % at 9.3 µM. 17% of 800 active; in the data active = activation above about 17%;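 note: 0% = cells with vehicle only and 100% = full reference agonist response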
The depositor's hits bear a star; . = no result shown; ! = not confirmed by another sample. An excerpt weighted towards active compounds, which were near 1.1% of everything screened. Cut-off read from the data, not from the text of the source, unless noted: active = activation above about 18%; inactive = the rest.

SMILES	MOR-DOR ag-1	MOR-DOR inv ag	HTR5A ag	HTR5A inv ctr	MOR-DOR ag-2	HTR5A ag confirm
NC(=S)N=Nc1ccc(O)cc1	-3	13	0	2	.	.
CCOC(=O)c1c(-c2ccc(C)cc2)csc1NC(=O)c1cc2ccccc2oc1=O	-1	8	18*	10	1	-5
O=S(=O)(Nc1cccc(-c2ccc3nncn3n2)c1)c1ccccc1F	5	-34	20*	-52	18*	13
CC[C@@]12C(=O)N(c3cccc(F)c3)C(=O)N1[C@H](c1ccc(Cl)cc1)[C@@H]1C(=O)N(C3CCCCC3)C(=O)[C@@H]12	8	-47	15*	-10	19*	11
O=C(/C=C/c1ccccc1)NNC(=O)c1cccc(Cl)c1	-1	3	0	0	.	.
COc1ccc(C(CNc2ccc(C(F)(F)F)cn2)N(C)C)cc1OC (centres undefined)	17	-139	19*	-56	0	-5
CC(NC(=O)C1CCN(C(=O)Nc2ccccc2)CC1)c1ccccc1Cl (centres undefined)	-2	10	1	-3	.	.
CCOc1nc(CC(C)C)c2c(c1C#N)CC(C)(C)OC2	4	-23	16*	3	6	-1
COc1ccc(C2/C=C\CN(C(=O)Nc3ccccc3)CC(=O)N2Cc2ccc(F)cc2)cc1 (centres undefined)	-1	7	-1	8	.	.
Cc1ccc(S(=O)(=O)NCCC(=O)NCC(c2cccs2)N2CCOCC2)cc1 (centres undefined)	-4	19	3	2	.	.
CCCc1cc(=O)oc2cc(OCC(=O)NCCc3c[nH]c4ccccc34)ccc12	13	-67	19*	5	226*	56*
CCC(C)(C)C1CCC(NC(=O)N2CCN(c3ccccc3O)CC2)CC1 (centres undefined)	4	-30	15*	-15	6	0
CC(C)(C)c1ccc(OCC(=O)N2CCN(c3ccccn3)CC2)cc1	0	1	15*	-37	18	17*
CC(=O)CCn1cnc([N+](=O)[O-])n1	-2	9	15*	1	60*	-1
Cc1cccc2c(=O)n3c(cc12)-c1[nH]c2ccccc2c1CC3	15	-65	15*	-57	3	-1
O=C(NCCc1c[nH]c2ccccc12)C(=O)NCC(c1cccnc1)N1CCN(c2ccccc2)CC1 (centres undefined)	1	-6	23*	-137	2	40*
CCOC(=O)C1CCN(S(=O)(=O)c2cc(C(=O)N3CCCCC3)ccc2OC)CC1	0	0	5	-3	.	.
CCc1ccc(CCC(=O)Nc2ncc(Cc3ccccc3Cl)s2)o1	3	-18	17*	-59	22*	12
CCOc1cccc(N2CCN(CCNC(=O)Nc3ccc(C)cc3)CC2)c1C	2	-8	15*	-52	6	20*
CC(=O)N1CCCC(N2CCN(c3cccc(C(F)(F)F)c3)CC2)C1 (centres undefined)	-2	8	2	-8	.	.
CCC(C(=O)Nc1ncn[nH]1)(C(F)(F)F)C(F)(F)F	-1	4	18*	-12	0	1
CN(C)C(CNC(=O)c1cc(S(=O)(=O)N(C)c2ccccc2)ccc1Cl)c1ccccc1 (centres undefined)	-1	4	6	-17	.	.
CC(=O)Nc1ccc(C2=CC(=O)CC(C)(C)C2)cc1	-1	6	0	-18	.	.
COc1ccc(NC(=O)Cc2nc3ccccc3[nH]2)cc1	8	-47	28*	-35	3	19*
CCOc1ccc(C(=O)NNC(=O)CCNC(=O)c2ccc(Br)cc2)cc1OC	-3	15	-3	12	.	.
SMILES	MOR-DOR ag-1	MOR-DOR inv ag	HTR5A ag	HTR5A inv ctr	MOR-DOR ag-2	HTR5A ag confirm
Nc1ncnc2nc(N3CCN(C(=O)c4ccccc4)CC3)[nH]c12	-3	17	19*	-47	0	-1
c1cncc(-c2nc3ccccn3c2Nc2ccc3c(c2)OCCO3)c1	2	-13	30*	-65	1	-3
Cc1c(CCOC(=O)C2C3CC4CC(C3)CC2C4)sc[n+]1CC(=O)c1ccc(Br)cc1 (centres undefined)	2	-10	18*!	-42	18	2
COc1ccc(CNC(=O)CCNS(=O)(=O)c2ccc(NC(C)=O)cc2)cc1OC	-5	17	3	-7	.	.
CCOc1ccc(Cn2nnc(C(=O)Nc3cc(OC)cc(OC)c3)c2N)cc1	3	-13	1	-3	.	.
O=C(C1CCCN(S(=O)(=O)c2ccc(F)cc2)C1)N1CCCCC1 (centres undefined)	-3	13	5	-13	.	.
CCCCCCCCCn1c2c(c(=N)c3c1CCC3)CCC2	-2	9	25*	-62	3	3
CC1CCCCN1Cc1c(C#N)c2ccccc2n1C (centres undefined)	4	-21	21*	-57	3	2
CCCOc1c(Cl)cc(C(=O)Nc2ccc3c(c2)OCO3)cc1OCC	9	-56	16*	-34	1	-4
COc1cc(Br)c(S(=O)(=O)Nc2c(C)n(C)n(-c3ccccc3)c2=O)cc1OC	-2	12	-4	3	.	.
Cc1cccc(Nc2nc(N)nc(CCl)n2)c1	0	1	20*	-69	21*	31*
CCCCC(=O)Nc1nnn(CCC)n1	0	2	7	-16	.	.
O=C(CN1C(=O)NC2(CCCCC2)C1=O)N1CCN(S(=O)(=O)c2ccc(F)c(F)c2F)CC1	-2	13	1	13	.	.
CCOc1ccc(C(=O)N2CCN(Cc3ccccc3)CC2)cc1OCC	0	0	16*	-1	4	-1
COc1ccc(C(C(=O)NC2CCCC2)N(Cc2cccnc2)C(=O)c2snc(C(N)=O)c2N)cc1 (centres undefined)	-2	13	6	-15	.	.
COCCn1c(SCC(=O)Nc2c(C)n(C)n(-c3ccccc3)c2=O)nc2ccccc2c1=O	-4	15	-6	14	.	.
Cc1ccc(C2N(C)c3ccccc3-c3nc4ccccc4n32)o1 (centres undefined)	-1	7	-2	2	.	.
c1ccc2c(CC3=NCCN3)cccc2c1	-1	3	4	-13	.	.
COc1cc(/C=N/N=C2/C(=O)Nc3ccccc32)cc(OC)c1O	0	1	-5	33	.	.
COc1ccc(/C=N/NC(=O)CCn2c3ccccc3c3ccccc32)cc1O	0	-2	8	9	.	.
CC(NCc1ccccc1)C1COc2ccccc2O1 (centres undefined)	-3	13	5	-10	.	.
COc1ccccc1CCc1nnc(CCC(=O)NCC(C)Oc2cccnc2)o1 (centres undefined)	0	3	6	-2	.	.
